The list is not random: actives were taken first. Their share in the collection is about 11%.
SW480 rerep: induces DNA re-replication in SW480 colon adenocarcinoma cells | SW480 DNA re-replication, Hoechst DNA content imaging, 48 h | Potency, µM (highest dose often 46.1 µM), inactives show top-dose re-replication activation, hits mostly activators | 340,000 compounds, 1.8% hits; note: potency is the fitted concentration of half-maximal effect; % of control where 0% means no effect; nearly all actives have a fitted effect of over 55% in size
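Cells (250 per well) received 23 nL compound or DMSO by pin tool and were kept 48 hr at 37 C, 5% CO2. Nuclei were then stained with Hoechst for 40 min and scanned for DNA content.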
IL-1B inflam inh: blocks inflammasome-driven IL-1 beta release; activity change, % at 57.5 µM; 360,000 compounds, 4.7% hits; AID 743279; THP-1 LPS/ATP IL-1B secretion, AlphaLISA, 16 h; active compounds read low; in the data active = activity change below about -50%; inconclusive = mostly about -30% to -49%; note: % is set by controls: 0 for no effect and ±100 for the full control effect
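THP-1 cells pretreated 1 hr with compounds (up to 57.5 uM final), then stimulated with LPS (250 ng/mL final) plus ATP (1.25 mM final); secreted IL-1B measured by AlphaLISA after 16 hr, decreased signal indicating inhibition.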
Gal4-VP16 FLuc: inhibits Gal4-VP16 luciferase reporter, ROR gamma counter-screen. 310,000 compounds, 3.5% hits. AID 2546. Potency, µM (highest dose often 53.6 µM), without a hit: top-dose activity, negative = inhibition, actives largely listed as inhibitors. Drosophila S2 Gal4-VP16 UAS-luciferase, luminescence, 20 h;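 note: Gal4-VP16 expression switched on by copper sulfate through the metallothionein promoter; potency is the fitted concentration of half-maximal effect; % is set by controls: 0 for no effect and ±100 for the full control effect; nearly all actives have a fitted effect of over 50% in size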
RORg inh: blocks mouse ROR gamma transcriptional activity; P51450; AID 2551; Potency, µM (doses to about 53.6 µM), inactives show top-dose activity change, negative = inhibition, hits mostly inhibitors; 310,000 compounds, 5.4% hits; Drosophila S2 Gal4-RORgamma UAS-luciferase reporter, 20 h; note: potency is the fitted concentration of half-maximal effect; % is set by controls: 0 for no effect and ±100 for the full control effect; nearly all actives have a fitted effect of over 60% in size
Target sequence (P51450 whole entry, looked up, the tested form may be a part): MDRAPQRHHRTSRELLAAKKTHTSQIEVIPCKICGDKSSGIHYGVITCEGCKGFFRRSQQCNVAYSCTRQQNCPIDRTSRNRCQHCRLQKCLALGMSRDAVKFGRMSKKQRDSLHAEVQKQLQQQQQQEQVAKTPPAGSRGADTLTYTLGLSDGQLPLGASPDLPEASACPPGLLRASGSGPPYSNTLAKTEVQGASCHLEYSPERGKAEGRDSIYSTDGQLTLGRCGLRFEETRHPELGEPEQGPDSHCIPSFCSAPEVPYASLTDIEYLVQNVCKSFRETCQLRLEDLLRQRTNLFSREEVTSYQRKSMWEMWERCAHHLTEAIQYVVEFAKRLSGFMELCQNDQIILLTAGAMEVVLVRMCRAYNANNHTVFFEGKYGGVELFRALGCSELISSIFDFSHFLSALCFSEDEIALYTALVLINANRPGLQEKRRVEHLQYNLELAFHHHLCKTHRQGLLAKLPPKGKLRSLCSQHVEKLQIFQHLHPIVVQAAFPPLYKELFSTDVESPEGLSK
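In this cell-based reporter format, copper sulfate (700 uM final) drives Gal4–ROR gamma fusion expression from a metallothionein promoter in Drosophila Schneider cells; compounds preincubated 1 hr, reporter read after 20 hr at ambient temperature.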
MCF10A rereplic: induces DNA re-replication in MCF 10a normal breast cells | MCF 10A DNA re-replication, Hoechst nuclear intensity, 48 h | Potency, µM (series often up to 46.1 µM), for the others: top-dose activity, positive = re-replication, usual class: activators | 350,000 compounds, 2.9% hits | AID 624296; note: potency is the fitted concentration of half-maximal effect; % of control where 0% means no effect; nearly all actives have a fitted effect of over 50% in size
Numbers without * were called inactive; i = inactive; ? = inconclusive; . = not tested or not shown; [ ] = another dose, or the depositor's remark. Unless noted, calls come from the whole dose curve; as a rule, active = well fitted curve in the direction sought with a large enough effect; inconclusive = small, poorly fitted or top-dose-only effect, or another doubt; inactive = no such curve, though single readings can be large; an effect the other way counts as inactive or inconclusive.

SMILES | SW480 rerep | IL-1B inflam inh | Gal4-VP16 FLuc | RORg inh | MCF10A rereplic
Cc1cccc(N2CCN(C(=O)c3ccc(NC(=O)CC4SC(N5CCCC5)=NC4=O)cc3)CC2)c1C (centres undefined) | -38% | -1 | . | . | ?
CN(C)CCN=Cc1c(O)n(Cc2ccccc2)c(=O)c2ccccc12 | 14% | -15 | ? | 13µM* | -1%
CS(=O)(=O)c1ccc2nc(NC(=O)c3ccccc3)sc2c1 | 2% | 18 | ? | 11µM* | 6%
C/C(=N\Nc1ccc2nncn2n1)c1ccccn1 | -1%[9.22 µM] | 89 | ? | 8.9µM* | ?
CCN(CC)S(=O)(=O)c1ccc(/C(O)=C(\C#N)c2nc3ccccc3n2C)cc1 | 17% | ? | 5.6µM* | 2.8µM* | -1%
CC(=O)N1N=C(c2ccncc2)CC1c1ccccc1O (centres undefined) | -3% | 106 | -15% | ? | 3%
CCN(CC(=O)NCc1ccc(F)cc1)Cc1nc2cc(Cl)ccc2c(=O)[nH]1 | -3% | -18 | ? | 7% | 18%
Cc1csc(N/N=C/c2ccc(O)c([N+](=O)[O-])c2)n1 | -6% | 9 | ? | -5% | 15%
Cc1ccc(C)c(NC(=S)NCc2cccn2C)c1 | . | . | 11µM* | 10µM* | .
O=C(Cc1ccc(F)cc1)N1CCC(CC2CC(c3ccc(Cl)cc3)=NO2)(C(=O)NCC2CCCCC2)CC1 (centres undefined) | 13% | -55* | 6% | 23% | 18%
CCOC(=O)C1=C(C)NC2=C(C(=O)CCC2)C1c1cn(Cc2ccc(Cl)cc2Cl)nc1-c1ccccc1 (centres undefined) | 2.8µM* | ? | -13% | 20% | ?
CCOC(=O)C1=C(C)N(C)C(=S)NC1c1ccc(Cl)cc1Cl (centres undefined) | 7% | -18 | 7.9µM* | 7.1µM* | 8%
O=C(Nc1cccc(-c2csc(Nc3ccc(Cl)cc3)n2)c1)c1cc([N+](=O)[O-])cc(C(F)(F)F)c1 | 6% | -27 | -9% | ? | 9.2µM*
Cc1cc(C)c(OCC(=O)NCC2COc3ccccc3O2)c(C)c1 (centres undefined) | 0% | ? | . | . | 14%
O=C(CSc1nc2ccc(Nc3nc(N4CCOCC4)nc(N4CCOCC4)n3)cc2s1)N1CCOCC1 | -7% | -13 | -19% | -7% | ?
C[C@@]12C(=O)OC(=O)[C@@]1(C)[C@@H]1CC[C@@H]2O1 | . | . | 9% | 30% | .
CN1CCCN(C(=O)c2cc(-c3cccc4ccccc34)nc3ccccc23)CC1 | -5% | -63* | -6% | -10% | -2%
CCn1c(C)c(C(C)=O)c(N2CCCC2)nc1=S | 6% | -11 | 1% | 7.9µM* | -128%[0.0737 µM]
NCCC[C@@H](CC(=O)N[C@@H]1CCNC[C@H]1C(=O)N[C@H](CC(=O)N[C@@H](CCC(=O)O)CC(=O)O)Cc1c[nH]c2ccccc12)NC(=O)C[C@H](CO)NC(=O)[C@@H]1CCCC[C@H]1N | . | . | -4% | -10% | .
CC(=O)Nc1sc(N/N=C/c2ccccc2)nc1-c1ccc(C)cc1 | -4% | -90* | 3% | -17% | 0%
COc1cc(SC)ccc1C(=O)NCCc1c[nH]c2ccccc12 | 1% | -65* | -7% | ? | ?
COc1ccc(COC(=O)C2=C(C)NC(=O)NC2c2cc(OC)ccc2OC)cc1 (centres undefined) | -11% | ? | 0% | 41% | 0.52µM*
CCCCCCC(=O)N(O)C1CC(=O)N(c2ccc(Br)cc2)C1=O (centres undefined) | ? | -82* | ? | ? | ?
COc1ccc(C(=O)N2CCN(c3cccc(Cl)c3)CC2)cc1 | -1% | -59* | -7% | -17% | -1%
NS(=O)(=O)c1ccc(CNC(=O)c2cc(-c3ccccc3)nc3ccccc23)cc1 | 31% | 5 | -11% | 17% | 6%
SMILES | SW480 rerep | IL-1B inflam inh | Gal4-VP16 FLuc | RORg inh | MCF10A rereplic
Cc1cc(C)cc(NC(=O)c2cccc(C(=O)Nc3cc(C)cc(C)c3)n2)c1 | 2% | 6 | -4% | 8% | 8%
O=C1/C(=C/c2ccccc2O)SC(=S)N1Cc1cccnc1 | ? | 27 | ? | ? | 6.5µM*
S=c1[nH]nc(COc2ccc3c(c2)OCO3)n1-c1ccccc1 | -3% | 18 | 11µM* | 3.5µM* | 1%
CCn1cc(CN2CCCC(CNS(=O)(=O)c3cccc4cccnc34)C2)cn1 (centres undefined) | 1% | 4 | -3% | -18% | 16%
O=C(Cn1c2[n+](c3ccc(C(F)(F)F)cc31)CCCCC2)Nc1ccccc1 | -12% | -13 | -7% | 8%[10 µM] | 8%
COc1ccc(C(=O)NCCCNc2nc3cc(C)cc(C)c3cc2C#N)cc1 | . | 33 | . | . | .
Cc1ccc(S(=O)(=O)N2CCCCC2C(=O)Nc2ccc(N(C)C)cc2)cc1 (centres undefined) | 2% | -29 | . | . | 8%
O=c1[nH]c(=O)n(C2OC(CO)C(O)C2O)c2c1CCCC2 (centres undefined) | . | 4 | . | . | .
Cn1c(SCc2ccon2)nc2ccccc2c1=O | 15µM* | 26 | 5% | -6% | 8.2µM*
Brc1ccc(OCc2nc(-c3ccccn3)n[nH]2)cc1 | -4% | -13 | ? | 14µM* | -4%
COc1ccccc1-n1c(-c2ccccc2)c[nH]c1=S | -7% | 41 | ? | 2.8µM* | 5.2µM*
O/C=c1\ccc2cccc3nc(C(F)(F)F)nc1c23 | 14% | -1 | -1% | -10% | 21µM*
COc1cccc(CNC(=O)Cn2nc(C)c([N+](=O)[O-])c2C)c1 | -15% | 15 | 4% | -4% | -3%
O=C(c1ccc([N+](=O)[O-])o1)N1CCCCCC1 | ? | -1 | . | . | 3%
C=CCN(CC=C)C(=O)c1ccc(OC2CCN(C(C)=O)CC2)c(OC)c1 | -15% | 0 | . | . | 10%
CCc1nc2ccc(C(=O)N3CCN(c4ccccc4)CC3)cn2c1N(C)CCC(C)C | . | -10 | . | . | .
Cc1cc(C(=O)c2ccc(C(C)(C)C)cc2)c(NC(=O)CCl)s1 | 3% | -51* | ? | 11µM* | ?
CCn1nc(C)c(CN2CCCCC2C(=O)Nc2ccc(Oc3cccnc3)cc2)c1C (centres undefined) | 3% | i | 0% | 10% | ?
COc1ccc(-n2c(=S)[nH]c3cc(C(=O)NCc4ccco4)ccc3c2=O)c(OC)c1 | -6% | -17 | -10% | ? | 11%
O=C1NC[C@@H](Cc2cccc3ccccc23)N(CC2CCCCC2)C1=O | -1% | ? | -4% | 8% | 30%
c1ccc(CN2CCC(Nc3nc(-c4ccccc4)nc4ccccc34)CC2)cc1 | ? | -52* | -3% | -39% | ?
Cc1nc(-c2cccc(S(=O)(=O)N3CCCCC3)c2)cs1 | -6% | -89* | 10% | 7% | ?
Cc1ccccc1CC1(CO)CCCN(C(=O)CCC(F)(F)F)C1 (centres undefined) | -4% | 10 | -4% | 34% | 3%
Cn1c(CSCc2ccc(Cl)cc2)n[nH]c1=S | 1% | -29 | 13µM* | 2.8µM* | 10%
